# Laboratory results as given in the supplement of paper PMC3334620.
# The full ranking holds about 33,000 sequences; the median of “E-score (-0.5 to 0.5)” is about -0.016, and the highest 2% start at about 0.32. The list comes from a sample in which the highest values are over-represented; it also holds similar and randomly drawn sequences.
# Target: T1, Stp1 (UniProt B3LFK1)
# T1 sequence: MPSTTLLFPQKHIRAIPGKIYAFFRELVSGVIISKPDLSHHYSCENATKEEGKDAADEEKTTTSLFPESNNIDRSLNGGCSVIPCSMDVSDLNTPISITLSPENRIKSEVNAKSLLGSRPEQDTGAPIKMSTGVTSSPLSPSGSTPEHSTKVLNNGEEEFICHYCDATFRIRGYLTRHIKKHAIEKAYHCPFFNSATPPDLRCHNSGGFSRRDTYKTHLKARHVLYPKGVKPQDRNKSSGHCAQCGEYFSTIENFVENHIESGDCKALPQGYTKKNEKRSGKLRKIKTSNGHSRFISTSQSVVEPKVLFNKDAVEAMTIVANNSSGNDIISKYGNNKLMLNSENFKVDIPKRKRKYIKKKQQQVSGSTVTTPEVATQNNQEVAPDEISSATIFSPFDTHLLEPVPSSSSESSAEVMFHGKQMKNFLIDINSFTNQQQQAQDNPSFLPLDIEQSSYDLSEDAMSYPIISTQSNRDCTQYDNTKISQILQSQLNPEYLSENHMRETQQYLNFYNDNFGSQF
# Experiment: PBM E-score (8-mer binding enrichment) (E-score (-0.5 to 0.5)); higher = stronger / more preferred TF binding
# Details: protein concentration: 200 nM; construct: GST-full length
# Outline: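 Yeast transcription factors carrying a GST tag, as full-length proteins or DNA-binding domains, were produced by PURExpress in vitro transcription/translation. About 100-200 nM protein was applied to universal all-10-mer Agilent arrays, double-stranded by primer extension on fresh or once-stripped slides. Bound protein was detected with fluorescent anti-GST, and scans were normalised with masliner. The Universal PBM Analysis Suite gave each ungapped eight-base word, pooled with its reverse complement, an E-score, a modified Wilcoxon-Mann-Whitney statistic.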
row,Sequence,PBM E-score
1,CAGCCGCA,0.215
2,AGGGACAT,0.0229
3,GATCCATA,0.134
4,CATACGGG,0.224
5,AACCGCGC,0.167
6,CGGCTCAC,0.213
7,CAGGCGCA,-0.031
8,ACAGCAGT,-0.0354
9,ACCCGTAG,-0.36
10,GCCTGGTA,-0.227
11,CGCCCCGC,0.221
12,CAGCGCTA,0.0165
13,CGGCTTGA,0.0356
14,CCCTTTCC,-0.11
15,GGGCGTCA,-0.037
16,AGGGAAAA,0.0119
17,TGGCGCCA,0.26
18,ATCATTCG,0.119
19,ACCGCCGT,0.449
20,AAATTAAG,-0.00684
21,AAGCACGG,0.295
22,TGCCAGCA,0.01
23,ACCGTAGA,0.0293
24,AGGCACCG,0.272

row,Sequence,PBM E-score
1,CCGCCCTA,-0.041
2,ATGTGCCA,0.137
3,ACCCGTGC,0.237
4,GAGCAGAA,-0.0386
5,CACGTGGC,0.213
6,TACGGCGA,0.473
7,AAGCCGTG,0.419
8,ACCGGCGA,0.134
9,AATAACTG,0.0806
10,AGGCTGTA,0.0388
11,CATGCAAA,0.112
12,CCGCACAG,0.201
13,CAGAGCTA,-0.171
14,ACAAGGGC,-0.0113
15,GAAGCGTC,-0.0144
16,AACTGCCT,0.0172
17,GATATATA,0.314
18,AGTGTGGC,0.068
19,TCGCCTCA,0.281
20,GGCAAGAA,0.22
21,AGCCGTCC,0.308
22,AGGCACAG,0.133
23,CTCACCCC,0.0927
24,CGAGCGGA,0.114

row,Sequence,PBM E-score
1,ATCGAAGA,0.171
2,TGACGGCA,0.175
3,ATTGAGGC,0.146
4,ACGCGGCA,0.479
5,ACGGCTCG,0.444
6,AGCGGCAG,0.301
7,CACCGTAC,0.121
8,CGCGCCCA,0.213
9,GCCGTTTA,0.443
10,CCGCGGCC,0.325
11,CTAGGTCC,-0.102
12,TCCGTAGA,0.0858
13,CGATAAGA,0.0597
14,TCGGCAAA,0.0291
15,GCCTCACC,0.327
16,CAACGGCG,0.429
17,AGGCGTAC,0.137
18,CAGGGCGA,0.0902
19,TATCGTCA,-0.0796
20,ACGGCCGA,0.191
21,CAACCAGG,-0.196
22,ACGTACGG,0.292
23,GCACTCGA,-0.0637
24,ATACGCCC,-0.157

row,Sequence,PBM E-score
1,AGTCCTTG,-0.0837
2,CAAGCTAC,-0.171
3,AACGCCTC,0.225
4,CCCGGCTA,-0.148
5,CGATGCCA,0.105
6,ACCGTTTA,0.168
7,GAAGCGGC,0.426
8,AACTGGAT,0.0626
9,AACCAGTT,0.143
10,CGCGCAGA,0.22
11,ACGGCAGT,0.403
12,CCTTTTTC,0.104
13,CAAAACGC,0.322
14,CTGCGGCA,0.422
15,AACTGCCG,0.329
16,CTGCCGTC,0.299
17,AGCGCGAC,-0.149
18,CCAAGCCC,-0.241
19,ATGACCAA,-0.0118
20,CCATCCAA,0.0222
21,ACAGCCGT,0.354
22,ACACGCCC,-0.181
23,AGAGGCAT,0.242
24,CAAGGCGG,0.101

row,Sequence,PBM E-score
1,GGGCGGGA,-0.11
2,AGCGCGGC,0.402
3,AAGGCTCT,0.21
4,ATCAATGG,-0.0372
5,CACCGTCG,-0.114
6,ATATGCCA,0.153
7,ACTACGGG,-0.222
8,CGCGCCAC,0.286
9,GTTGGGCA,0.0977
10,AGTCGCGC,0.0334
11,AGGCGAGA,-0.0565
12,CCGGCGTA,0.0906
13,TCCGTGCA,0.258
14,AGGCAATA,0.227
15,CCGAACGC,0.226
16,ATCGGCTC,0.136
17,ACTCTCCC,-0.159
18,AACGGCAA,0.432
19,GGCGCGTA,0.186
20,TATGGCGA,0.0899
21,CCCAACCC,-0.174
22,AACGCCTT,0.328
23,ATGCCGTG,0.484
24,AGGGCAAT,0.156

row,Sequence,PBM E-score
1,GGCGCTGA,0.327
2,CCCGTTCA,-0.132
3,AGGTTGCC,-0.0941
4,CCTACTGC,0.107
5,AACCTATG,0.053
6,AGCACAAA,0.206
7,ATTGCTAA,0.0687
8,AGCGGGGG,-0.287
9,CTCATCTC,0.0521
10,GAACGGCA,0.468
11,AGGCGCCG,0.462
12,CAGCGCCC,0.188
13,ACGGCTGC,0.289
14,GTACGGTA,0.147
15,GTGCCGCA,0.483
16,AATACGGT,0.0778
17,CAATGCCC,0.136
18,AGGGCGAA,-0.0283
19,CGGCTTAC,0.104
20,AGGTGGCG,-0.0008
21,TCCGTCCA,-0.122
22,CCAAGACA,-0.137
23,CTTCTAGC,-0.0527
24,CTATATTA,0.177

row,Sequence,PBM E-score
1,AGTACGGC,0.436
2,CGCCCGTA,-0.183
3,CGGCGCCC,0.38
4,GTACGGGA,0.0383
5,AGCCGCGC,0.424
6,ACCCGCGC,0.232
7,ATCGGCGA,0.0557
8,ATGTGCGG,0.213
9,ATGACGCC,0.2
10,ATTACTTC,-0.0579
11,AGGCGATA,0.0637
12,AGAACGGG,-0.129
13,AGGCGCGG,0.355
14,CCAGCGGC,0.256
15,TGCACTAA,0.109
16,TAGGCGCA,0.155
17,ACGGCTGA,0.147
18,CTAGAAAA,-0.0127
19,AGCTGCTC,-0.127
20,AGACTTTC,-0.256
21,ATGGAAAC,-0.0997
22,TGCGGCCA,0.233
23,CTCGCGGC,0.334
24,GGGCGATA,-0.147

row,Sequence,PBM E-score
1,GGTGGCTA,0.0168
2,CATTCTCG,0.128
3,GGGCCTGA,-0.296
4,AAGGGCGT,0.0591
5,AGACGCCG,0.405
6,AGTGCCTC,0.347
7,ACCTACAT,-0.177
8,ACGGCTAT,0.349
9,GCCGCCTA,0.185
10,CGCGTGCA,0.0968
11,GGCGGCGA,0.276
12,GTAGATGA,0.0463
13,ATACACTG,0.0725
14,GTTGAATA,0.0719
15,GGTTTGAA,0.0901
16,AAGACGGT,-0.169
17,CAGTCAAC,-0.139
18,CGACGGAG,-0.147
19,ACGGGGCG,0.366
20,GCGCGGCC,0.4
21,TACAGAAA,0.212
22,GGGCGGTA,-0.128
23,AGAGCCGG,-0.0632
24,CGCATTAC,-0.0452

row,Sequence,PBM E-score
1,GTCCTGTA,-0.121
2,CGCTAAAG,0.0823
3,TAACGCCA,0.133
4,CGCGGCTC,0.464
5,ACTTTTGG,-0.0182
6,CATGGTCA,0.103
7,ACCGGCTC,-0.0667
8,CGGCGCCG,0.484
9,ATCGGCAT,0.238
10,CCAAGAGC,0.0254
11,GCCGTAAC,0.33
12,ACACAAGT,0.00705
13,CCGGCTTC,-0.0259
14,CAGCAGTA,-0.0846
15,CGCGCGCG,0.405
16,CCTCGCAG,-0.0486
17,AATTGCCG,0.341
18,GCCGCCCC,0.378
19,CTAGGTTA,0.00212
20,ATACTCAG,0.06
21,CGCGCCCC,0.209
22,GACGCGCC,0.348
23,CAATGCCA,0.0614
24,ATGGCACG,0.354

row,Sequence,PBM E-score
1,AGCCTTCA,0.108
2,ATAGTGAG,-0.0378
3,AACGGCCG,0.333
4,AATCGTAC,0.12
5,CAACGGAA,0.123
6,CCTGGACA,-0.187
7,TAATAGTA,0.24
8,CAGCCGCG,0.259
9,AAGGAGCC,-0.0111
10,ATGGTTGC,-0.177
11,TAGCGGCA,0.291
12,GGAGCCAC,-0.246
13,ACGGCGAT,0.479
14,CGGACGGA,-0.0178
15,AGATAGAG,-0.0214
16,GCGTGGGA,-0.0429
17,GATGCAGA,-0.0503
18,GGGCCGCA,0.285
19,TATAGAGA,0.0248
20,CGGCCCAC,-0.051
21,CTGCGCCA,0.106
22,GATTTGCC,0.219
23,CGCACGCA,-0.00526
24,GCGCATCC,0.0373

row,Sequence,PBM E-score
1,CATTGCCG,0.358
2,AGGCATAC,0.0863
3,CACGGTAC,0.0963
4,AGGTGAGA,-0.0297
5,ACTGTTCC,-0.131
6,GGGCACCC,-0.0477
7,AAGGAGCT,-0.235
8,AGAGCCGA,0.225
9,AGAGTACA,0.04
10,AGGCACGA,0.267
11,CACCGTAA,0.00961
12,CTGCCTCA,-0.0442
13,ACGCCGAA,0.21
14,AGGCCGCA,0.162
15,CCGCCGGC,0.165
16,CCGTGCCA,0.35
17,AAAATGCC,0.352
18,AGGCATCG,0.348
19,CAGTCTCC,-0.209
20,GCCGCAAC,0.366
21,TATTAGCA,0.0213
